SKOV3 invasion = blocks SKOV3ip1 adhesion and invasion in omental model. SKOV3ip1-GFP adhesion/invasion on 3D omental model, fluorescence. Potency, µM (series often up to 45.8 µM), without a hit: top-dose activity change, negative = inhibition, hits mostly inhibitors. actives 0.1% (n = 46,000). AID 1963576;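 also: potency is read from the fitted curve at half-maximal effect; plate controls were DMSO wells for no effect and tomatine positive control wells for full effect; nearly all actives have a fitted effect of over 65% in size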
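qHTS, 4-pt dose (0.36-46 umol/L); SKOV3ip1-GFP, 1,200 cells/well, no FBS; primary omental fibroblast/mesothelial co-culture 48 h pre-grown; 2 h RT + 16 h 37 C; PBS wash, 4% PFA; GFP count 488/509 nm.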
PMP22 txn prim = PMP22 gene transcription modulation; S16 Pmp22-F2sN Schwann cells, FLuc/NLuc coincidence luminescence, 24 h; Potency, µM (highest dose often 57.5 µM), for inactives: at the top dose activity change, negative = inhibition, most hits filed as inhibitors; actives 2% (n = 43,000); active = clear falling dose curves in both reporters; inconclusive = both reporters move, but less clearly or upward; inactive = either reporter flat; the % is the NLuc reporter signal; also: potency is read from the fitted curve at half-maximal effect; % is scaled to controls: 0 for no effect and ±100 for the full control effect
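Rat S16 Pmp22-F2sN cells, 500-1,000/well in phenol red-free DMEM + 10% FBS, compound-treated 24 h (37C, 5% CO2). Luminescence: FLuc read, Stop&Glo added, NLuc read.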
pS6 MEF inh = mTORC1 pathway inhibition measured by phospho-rpS6; Tsc2-/- p53-/- MEF, phospho-rpS6 immunofluorescence/PI, 24 h; Potency, µM (series often up to 38.3 µM), for inactives: at the highest dose activity change, negative = inhibition, usual class: inhibitors; actives 0.78% (n = 44,000); AID 493208;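 also: potency is read from the fitted curve at half-maximal effect; plate controls were DMSO for no effect and rapamycin for full effect; nearly all actives have a fitted effect of over 50% in size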
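Tsc2-/-, p53-/- MEFs (empty-vector stable line) in DMEM + 10% FBS were treated with compounds 24 h at 37 degree Celsius, fixed, and immunostained for phospho-rpS6 (Alexa-488) with propidium iodide counterstain. Laser-scanning cytometry gave % positive cells, normalized against 7.5 nM rapamycin and DMSO.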
p53null 32C tox = kills p53 null cells at the permissive temperature; actives 0.62% (n = 55,000); Potency, µM (titrated, usually from 46.1 µM), without a hit: at the highest dose activity change, negative = cytotoxicity, usual class: cytotoxic; H1299-neo p53 null cells, ATP luminescence, 24 h, 32C;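 also: potency is read from the fitted curve at half-maximal effect; 0% = DMSO only and -100% = full killing by 100 µM tamoxifen; nearly all actives have a fitted effect of over 55% in size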
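Cytotoxicity: H1299-neo (no p53), 32C, 24 h treatment. Concentrations up to 46 uM. Readout cellular ATP, luminescence. Normalization to DMSO basal and tamoxifen 100 uM maximal kill.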
p53null 39C kill = p53 null cell cytotoxicity, nonpermissive temperature. H1299 p53-null (neo) cells, 39C, ATPlite viability, 24 h. Potency, µM (top dose mostly 46.1 µM), without a hit: at the top dose activity, negative = cell killing, most hits filed as cytotoxic. actives 0.97% (n = 55,000);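 also: potency is read from the fitted curve at half-maximal effect; 0% = DMSO only and -100% = full killing by 100 µM tamoxifen; nearly all actives have a fitted effect of over 50% in size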
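Concentration-response (up to 46 uM) was run for 24 h at the nonpermissive 39C on H1299-p53A138V or H1299-neo cells. ATP content was measured with ATPlite luminescence. AC50 values were Hill-modeled after normalizing between DMSO and 100 uM tamoxifen killing.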
S16 F2sN tox = toxic to S16 Pmp22-F2sN Schwann cells | S16 Pmp22-F2sN Schwann cells viability, CellTiter-Glo, 24 h | Potency, µM (doses to about 57.5 µM), for inactives: at the highest dose activity change, negative = cytotoxicity, most hits filed as cytotoxic | actives 0.48% (n = 43,000); also: potency is read from the fitted curve at half-maximal effect; % is scaled to controls: 0 for no effect and ±100 for the full control effect; nearly all actives have a fitted effect of over 65% in size
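Rat S16 Schwann reporter line, 24 h treatment with library compounds delivered at 23 nL per well. Cell viability by CellTiter-Glo luminescence.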
NLuc saturating = counter-screen for PMP22 expression modulators: NanoLuc inhibition, saturating substrate. shares compounds with PMP22 txn prim. Secreted NLuc enzyme (filtered S16 cell medium), Nano-Glo luminescence. Potency, µM (doses to about 57.5 µM), without a hit: at the top dose activity change, negative = inhibition, most hits filed as inhibitors. actives 4% (n = 690); also: potency is read from the fitted curve at half-maximal effect; % is scaled to controls: 0 for no effect and ±100 for the full control effect
NLuc Km counter = counter-screen for PMP22 expression modulators: NanoLuc inhibition at Km; actives 5% (n = 690); Potency, µM (series often up to 57.5 µM), inactives show top-dose activity change, negative = inhibition, most hits filed as inhibitors; shares compounds with PMP22 txn prim; AID 1508639; secreted NLuc enzyme, coelenterazine luminescence, Km conditions; also: potency is read from the fitted curve at half-maximal effect; % is scaled to controls: 0 for no effect and ±100 for the full control effect
FLuc counter = firefly luciferase enzyme inhibition artifact for PMP22 screen; AID 1508640; shares compounds with PMP22 txn prim; purified P. pyralis FLuc, luminescence, 10 min; Potency, µM (highest dose often 57.5 µM), inactives show at the highest dose activity, negative = inhibition, actives largely listed as inhibitors; 690 tested, under 10 active; also: % of control where 0% means no effect
Target sequence (P08659 whole entry, looked up): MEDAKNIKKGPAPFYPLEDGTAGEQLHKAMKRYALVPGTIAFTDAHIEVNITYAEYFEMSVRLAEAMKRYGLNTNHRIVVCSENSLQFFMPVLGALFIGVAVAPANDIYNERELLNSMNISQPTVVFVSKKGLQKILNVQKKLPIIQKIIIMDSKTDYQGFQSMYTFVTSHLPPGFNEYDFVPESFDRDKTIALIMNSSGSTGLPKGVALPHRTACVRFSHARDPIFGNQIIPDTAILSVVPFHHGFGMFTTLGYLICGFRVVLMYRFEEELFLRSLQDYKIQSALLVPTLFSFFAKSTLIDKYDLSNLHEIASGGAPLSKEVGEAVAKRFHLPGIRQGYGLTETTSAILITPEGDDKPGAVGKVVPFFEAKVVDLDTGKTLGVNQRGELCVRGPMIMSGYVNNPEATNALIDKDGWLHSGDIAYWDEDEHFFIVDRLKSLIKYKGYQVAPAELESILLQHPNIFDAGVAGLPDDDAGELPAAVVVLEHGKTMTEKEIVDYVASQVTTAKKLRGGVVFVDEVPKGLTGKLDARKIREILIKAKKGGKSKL
S16 viab conf = confirmation of cytotoxicity in S16 Pmp22-F2sN Schwann cells (luciferase reporters placed in the Pmp22 gene). shares compounds with PMP22 txn prim. S16 Schwann cells viability, CellTiter-Glo ATP luminescence, 24 h. Potency, µM (top dose mostly 57.5 µM), for inactives: at the highest dose activity change, negative = viability loss, hits mostly cytotoxic. actives 7% (n = 690); also: potency is read from the fitted curve at half-maximal effect; % is scaled to controls: 0 for no effect and ±100 for the full control effect
PMP22 txn cnf = PMP22 transcription modulation, confirmatory. AID 1508646. S16 Schwann cells Pmp22-F2sN, dual luciferase, 24 h. actives 22% (n = 690). shares compounds with PMP22 txn prim. Potency, µM (series often up to 57.5 µM), for the others: at the highest dose activity change, negative = inhibition, usual class: inhibitors; active = clear falling dose curves in both reporters; inconclusive = both reporters move, but less clearly or upward; inactive = either reporter flat; the % is the FLuc reporter signal; also: potency is read from the fitted curve at half-maximal effect
PMP22 prot conf = rat PMP22 protein level modulation, confirmatory | shares compounds with PMP22 txn prim | S16 Schwann cells Pmp22-HiBiT, luminescence, 48 h | Potency, µM (top dose mostly 27.9 µM), for inactives: at the highest dose activity change, negative = inhibition, actives largely listed as inhibitors | 95 tested, under 10 active | AID 1508647
Target sequence (P25094 whole entry, looked up): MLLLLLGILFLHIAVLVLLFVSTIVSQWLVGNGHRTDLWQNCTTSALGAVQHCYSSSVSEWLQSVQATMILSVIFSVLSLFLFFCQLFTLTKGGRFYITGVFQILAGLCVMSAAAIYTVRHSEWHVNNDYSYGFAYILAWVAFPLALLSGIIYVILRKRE
Starred values were filed as active, the others as inactive; i = inactive; ? = inconclusive; nt = no result given. The list is not random: actives were taken first. Their share in the collection is about 3%. Unless noted, calls follow the shape of the dose curve; as a rule, active = well fitted curve in the direction sought with a large enough effect; inconclusive = small, poorly fitted or top-dose-only effect, or another doubt; inactive = no such curve, though single readings can be large; an effect the other way counts as inactive or inconclusive.

SMILES	SKOV3 invasion	PMP22 txn prim	pS6 MEF inh	p53null 32C tox	p53null 39C kill	S16 F2sN tox	NLuc saturating	NLuc Km counter	FLuc counter	S16 viab conf	PMP22 txn cnf	others
CCC(=O)C1=C(c2cccc([N+](=O)[O-])c2)N(C(=O)CC)n2c(nnc2-c2ccccc2)S1	i	3µM*	-3%	-14%	19%	6%	?	?	0%	16%	11µM*	PMP22 prot conf=-1%
CCCn1c(=N)c(C(=O)NC(C)c2ccccc2)cc2c(=O)n3ccccc3nc21 (configuration not stated)	9%	14µM*	0%	-11%	11%	0%	-10%	-16%	-5%	14%	4.6µM*	PMP22 prot conf=-17%
Cc1nnc(N2CCC(C(=O)N3CCCCC3)CC2)c2nn(-c3ccccc3)c(C)c12	-9%	5%	-8%	8%	12%	-16%	nt	nt	nt	nt	nt
CCOCCCNC(=O)c1ccc(-n2c(-c3ccccc3)cc3c2CCC(C)C3)cc1 (configuration not stated)	-2%	18µM*	?	-14%	?	-3%	-7%	0%	-8%	4%	?	PMP22 prot conf=5%
CCOC(=O)N1CCN(Cc2nc3cc(NC(=O)c4ccc(OC)cc4)ccc3n2C(C)C)CC1	-17%	?	?	-11%	7%	-19%	nt	nt	nt	nt	nt
COc1ccc(-n2c(C)nnc2SCc2nc(-c3ccc(OC)c(OC)c3)no2)cc1	i	?	0%	-8%	-7%	-22%	?	?	-5%	-20%	-41%
Cc1ccc(NC(=O)CSc2nc3n[nH]c(C)c3c(=N)n2-c2ccccc2C)cc1C	-7%	17µM*	-4%	-7%	13%	-2%	?	?	8%	-10%	-39%
COc1ccc(C)cc1Nc1c2c(nc3ccccc13)CCC2	0%	11µM*	?	-10%	16µM*	-15%	?	-19%	2%	-7%	?
Cc1cccc(/C=C(\C#N)c2nc3ccccc3c(=O)[nH]2)c1	11%	11µM*	-3%	1%	-9%	0%	?	?	-5%	?	5%
O=C1CSC(=O)N1C(CCc1ccncc1)COc1ccc(-c2cccc([N+](=O)[O-])c2)cc1 (configuration not stated)	-1%	nt	nt	nt	nt	nt	nt	nt	nt	nt	nt
CCn1c(=O)c2cc(C(=O)NCCCN3CCN(C)CC3)sc2c2ccccc21	-8%	11µM*	1%	3%	-7%	12%	-7%	-5%	4%	22%	-26%
Cc1ccccc1CNC(=O)C(=O)NCC(c1cccs1)S(=O)(=O)c1ccc(Cl)cc1 (configuration not stated)	8%	15µM*	2%	3%	4%	0%	-14%	-17%	4%	10%	-24%
CCOC(=O)N1CCN(Cc2nc3cc([N+](=O)[O-])ccc3n2C(C)C)CC1	-11%	?	-17%	-5%	-9%	-17%	-5%	0%	3%	?	-5%
Cc1c(C(=O)OC2CCCCC2)[nH]c2c1C(=O)CC(c1ccccc1Cl)C2 (configuration not stated)	2%	6µM*	?	17%	-7%	?	-19%	?	-19%	-18%	-45%
COc1cc(N2CCN(C)CC2)ccc1Nc1nc(N)c(C(=O)c2c(Cl)cccc2Cl)s1	8%	nt	nt	nt	nt	nt	nt	nt	nt	nt	nt
COc1ccc(Cl)cc1NC(=O)Cn1c(=O)n(-c2ccc(C)cc2)c(=O)c2ccc(C(=O)NCc3ccccc3Cl)cc21	5%	10µM*	1%	1%	?	12%	-7%	-10%	4%	31µM*	11µM*
Cc1ccc(O)c(-c2n[nH]c3c2C(c2ccc(F)cc2)N(Cc2ccco2)C3=O)c1 (configuration not stated)	?	20µM*	5%	26%	?	-17%	-15%	?	-3%	13%	-26%
Cc1ccc(/C=C/c2onc(C)c2S(=O)(=O)N2CCC(C(=O)NCC(C)c3ccccc3)CC2)cc1 (configuration not stated)	i	13µM*	2%	-2%	8%	27%	-3%	-1%	7%	2%	?
COc1ccccc1NC(=O)C1=C(C)Nc2nc(SCc3ccccc3)nn2C1c1cccc(O)c1 (configuration not stated)	i	-6%	-2%	20%	-12%	-3%	nt	nt	nt	nt	nt
CC(=O)Nc1ccc(S(=O)(=O)Nc2cccc(-c3ccc(N4CCCCCC4)nn3)c2)cc1	i	nt	-1%	?	?	nt	nt	nt	nt	nt	nt
CC1(C)CCC(CN2CCN(c3ccc(C(=O)NS(=O)(=O)c4ccc(NCC5CCOCC5)c([N+](=O)[O-])c4)c(Oc4cnc5[nH]ccc5c4)c3)CC2)=C(c2ccc(Cl)cc2)C1	22%	nt	nt	nt	nt	nt	nt	nt	nt	nt	nt
Cc1ccc2c(CN3CCN(c4ccc(Cl)cc4)CC3)cc(=O)oc2c1	0%	?	1%	-2%	-11%	-6%	nt	nt	nt	nt	nt

Assay outcomes as filed in PubChem BioAssay.
